Reference: publication PMC5540273 (PLoS ONE, 2017)
Values joined by “and” are separate entries in the source; they are usually repeats but may differ in a detail not shown here. Identical values can stand only once. Like-named read-outs stand apart in the source and are kept apart here.

What was measured:
CSNK1A1L = details: concentration: 1 μM, replicates: in singlicate; n = 1
CSNK1A1 = details: concentration: 1 μM, replicates: in singlicate; n = 1
CSNK1D = details: concentration: 1 μM, replicates: in singlicate, n = 1
CSNK1E = details: concentration: 1 μM, replicates: in singlicate; n = 1
CSNK1G1 = details: concentration: 1 μM, replicates: in singlicate, n = 1
CSNK1G2 = details: concentration: 1 μM, replicates: in singlicate, n = 1
CSNK1G3 = details: concentration: 1 μM, replicates: in singlicate, n = 1
CSNK2A1 = details: n = 1
CSNK2A2 = details: n = 1
CTK = system: T1, CTK; details: concentration: 1 μM, replicates: in singlicate, n = 1
T1 construct: gene MATK

DAPK1 = details: concentration: 1 μM, replicates: in singlicate, n = 1
DAPK2 = details: concentration: 1 μM, replicates: in singlicate; n = 1
DAPK3 = details: concentration: 1 μM, replicates: in singlicate, n = 1
DCAMKL1 = system: T2, DCAMKL1; details: concentration: 1 μM, replicates: in singlicate, n = 1
T2 construct: gene DCLK1

DCAMKL2 = system: T3, DCAMKL2; details: concentration: 1 μM, replicates: in singlicate, n = 1
T3 construct: gene DCLK2

DCAMKL3 = system: T4, DCAMKL3; details: concentration: 1 μM, replicates: in singlicate, n = 1
T4 construct: gene DCLK3

DDR1 = details: concentration: 1 μM, replicates: in singlicate, n = 1
DDR2 = details: concentration: 1 μM, replicates: in singlicate, n = 1
DLK = system: T5, DLK; details: concentration: 1 μM, replicates: in singlicate, n = 1
T5 construct: gene MAP3K12

DMPK2 = system: T6, DMPK2; details: concentration: 1 μM, replicates: in singlicate, n = 1
T6 construct: gene CDC42BPG

[1] = concentration: 1 μM, replicates: in singlicate
[2] = concentration: 1 μM, replicates: in singlicate, 1 µM
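Further: KINOMEscan kinase panel screen.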

## Cl.Nc1ncnc2occ(-c3ccc(NC(=O)Nc4cc(C(F)(F)F)ccc4F)cc3)c12 [SB-707548]
CSNK1A1L
  %Inh: 11%
CSNK1A1
  %Inh: 10%
CSNK1D
  %Inh: 32%
CSNK1E
  %Inh: 25%
CSNK1G1
  %Inh: 16%
CSNK1G2
  %Inh: 0%
CSNK1G3
  %Inh: 32%
CSNK2A1; [1]
  %Inh: 0%
CSNK2A2; [1]
  %Inh: 0%
CTK
  %Inh: 4%
DAPK1
  %Inh: 24%
DAPK2
  %Inh: 14%
DAPK3
  %Inh: 14%
DCAMKL1
  %Inh: 17%
DCAMKL2
  %Inh: 4%
DCAMKL3
  %Inh: 0%
DDR1
  %Inh: 100%
DDR2
  %Inh: 98.3%
DLK
  %Inh: 21%
DMPK2
  %Inh: 24%

## O=C1Cc2cc(Nc3nc(NCc4cccc(S(=O)(=O)C(F)(F)F)c4)ncc3C(F)(F)F)ccc2N1
CSNK1A1L
  %Inh: 0%
CSNK1A1
  %Inh: 12%
CSNK1D
  %Inh: 0%
CSNK1E
  %Inh: 0%
CSNK1G1
  %Inh: 11%
CSNK1G2
  %Inh: 0%
CSNK1G3
  %Inh: 0%
CSNK2A1; [1]
  %Inh: 12%
CSNK2A2; [1]
  %Inh: 5%
CTK
  %Inh: 5%
DAPK1
  %Inh: 0%
DAPK2
  %Inh: 0%
DAPK3
  %Inh: 0%
DCAMKL1
  %Inh: 15%
DCAMKL2
  %Inh: 0%
DCAMKL3
  %Inh: 12%
DDR1
  %Inh: 0%
DDR2
  %Inh: 11%
DLK
  %Inh: 33%
DMPK2
  %Inh: 19%

## COc1cc2ncn(-c3cc(OCc4sccc4Cl)c(C(N)=O)s3)c2cc1OC [GSK448459]
CSNK1A1L
  %Inh: 6%
CSNK1A1
  %Inh: 0%
CSNK1D
  %Inh: 16%
CSNK1E
  %Inh: 28%
CSNK1G1
  %Inh: 4%
CSNK1G2
  %Inh: 0%
CSNK1G3
  %Inh: 13%
CSNK2A1; [1]
  %Inh: 25%
CSNK2A2; [1]
  %Inh: 34%
CTK
  %Inh: 0%
DAPK1
  %Inh: 12%
DAPK2
  %Inh: 2%
DAPK3
  %Inh: 36%
DCAMKL1
  %Inh: 5%
DCAMKL2
  %Inh: 4%
DCAMKL3
  %Inh: 0%
DDR1
  %Inh: 0%
DDR2
  %Inh: 12%
DLK
  %Inh: 32%
DMPK2
  %Inh: 0%

## C[C@@H](Oc1cc(-n2cnc3ccc(NC(=O)NC(C)(C)C)cc32)sc1C(N)=O)c1ccccc1Cl [GSK346294]
CSNK1A1L
  %Inh: 6%
CSNK1A1
  %Inh: 0%
CSNK1D
  %Inh: 3%
CSNK1E
  %Inh: 19%
CSNK1G1
  %Inh: 0%
CSNK1G2
  %Inh: 0%
CSNK1G3
  %Inh: 32%
CSNK2A1; [1]
  %Inh: 2%
CSNK2A2; [1]
  %Inh: 0%
CTK
  %Inh: 0%
DAPK1
  %Inh: 20%
DAPK2
  %Inh: 10%
DAPK3
  %Inh: 19%
DCAMKL1
  %Inh: 31%
DCAMKL2
  %Inh: 0%
DCAMKL3
  %Inh: 0%
DDR1
  %Inh: 16%
DDR2
  %Inh: 18%
DLK
  %Inh: 33%
DMPK2
  %Inh: 16%

## COc1ccc(Nc2nccc(N3CCC(NC(=O)Nc4cc(C)ccc4C)C3)n2)cc1 (centres unmarked) [GSK1379741]
CSNK1A1L
  %Inh: 2%
CSNK1A1
  %Inh: 0%
CSNK1D
  %Inh: 0%
CSNK1E
  %Inh: 12%
CSNK1G1
  %Inh: 0%
CSNK1G2
  %Inh: 0%
CSNK1G3
  %Inh: 14%
CSNK2A1; [1]
  %Inh: 0%
CSNK2A2; [1]
  %Inh: 0%
CTK
  %Inh: 0%
DAPK1
  %Inh: 0%
DAPK2
  %Inh: 0%
DAPK3
  %Inh: 10%
DCAMKL1
  %Inh: 0%
DCAMKL2
  %Inh: 0%
DCAMKL3
  %Inh: 4%
DDR1
  %Inh: 23%
DDR2
  %Inh: 0%
DLK
  %Inh: 0%
DMPK2
  %Inh: 0%

## O=c1cc(N2CCOCC2)nc2n(Cc3cccc4ccccc34)ccn12 [GSK2333389]
CSNK1A1L
  %Inh: 11%
CSNK1A1
  %Inh: 13%
CSNK1D
  %Inh: 42%
CSNK1E
  %Inh: 20%
CSNK1G1
  %Inh: 0%
CSNK1G2
  %Inh: 0%
CSNK1G3
  %Inh: 20%
CSNK2A1; [1]
  %Inh: 13%
CSNK2A2; [1]
  %Inh: 0%
CTK
  %Inh: 1%
DAPK1
  %Inh: 0%
DAPK2
  %Inh: 0%
DAPK3
  %Inh: 0%
DCAMKL1
  %Inh: 0%
DCAMKL2
  %Inh: 0%
DCAMKL3
  %Inh: 2%
DDR1
  %Inh: 14%
DDR2
  %Inh: 0%
DLK
  %Inh: 0%
DMPK2
  %Inh: 0%

## O=c1cc(N2CCOCC2)nc2n(Cc3cccc(Cl)c3Cl)c(C3CC3)nn12 [GSK2358994]
CSNK1A1L
  %Inh: 0%
CSNK1A1
  %Inh: 0%
CSNK1D
  %Inh: 7%
CSNK1E
  %Inh: 11%
CSNK1G1
  %Inh: 0%
CSNK1G2
  %Inh: 5%
CSNK1G3
  %Inh: 23%
CSNK2A1; 1 µM
  %Inh: 16%
CSNK2A2; 1 µM
  %Inh: 0%
CTK
  %Inh: 0%
DAPK1
  %Inh: 26%
DAPK2
  %Inh: 12%
DAPK3
  %Inh: 6%
DCAMKL1
  %Inh: 0%
DCAMKL2
  %Inh: 7%
DCAMKL3
  %Inh: 17%
DDR1
  %Inh: 21%
DDR2
  %Inh: 0%
DLK
  %Inh: 0%
DMPK2
  %Inh: 0%

## Cl.Cl.Cl.Fc1ccc(-c2ncn(C3CCNCC3)c2-c2ccnc(Nc3ccccc3)n2)cc1 [SB-238039]
CSNK1A1L
  %Inh: 98.9%
CSNK1A1
  %Inh: 97.7%
CSNK1D; 1 µM
  %Inh: 95.2% and 93.4%
CSNK1E
  %Inh: 99.9%
CSNK1G1; 1 µM
  %Inh: 78% and 75%
CSNK1G2; 1 µM
  %Inh: 99.5% and 98.9%
CSNK1G3; 1 µM
  %Inh: 99.2% and 96.6%
CSNK2A1; [2]
  %Inh: 0% and 19%
CSNK2A2; [2]
  %Inh: 0% and 25%
CTK; 1 µM
  %Inh: 40% and 1%
DAPK1; 1 µM
  %Inh: 0% and 24%
DAPK2
  %Inh: 0%
DAPK3; 1 µM
  %Inh: 18% and 0%
DCAMKL1; 1 µM
  %Inh: 18% and 12%
DCAMKL2; 1 µM
  %Inh: 22% and 33%
DCAMKL3; 1 µM
  %Inh: 8% and 75%
DDR1; 1 µM
  %Inh: 87% and 84%
DDR2; 1 µM
  %Inh: 87% and 63%
DLK; 1 µM
  %Inh: 29% and 7%
DMPK2; 1 µM
  %Inh: 99.9% and 99.8%

## COc1ccc(CNC(=O)NC2CCN(c3ccnc(Nc4ccc(OC)cc4)n3)C2)cc1 (centres unmarked) [GSK1379727]
CSNK1A1L
  %Inh: 5%
CSNK1A1
  %Inh: 0%
CSNK1D
  %Inh: 0%
CSNK1E
  %Inh: 8%
CSNK1G1
  %Inh: 0%
CSNK1G2
  %Inh: 0%
CSNK1G3
  %Inh: 8%
CSNK2A1; [1]
  %Inh: 7%
CSNK2A2; [1]
  %Inh: 0%
CTK
  %Inh: 0%
DAPK1
  %Inh: 0%
DAPK2
  %Inh: 0%
DAPK3
  %Inh: 20%
DCAMKL1
  %Inh: 11%
DCAMKL2
  %Inh: 0%
DCAMKL3
  %Inh: 5%
DDR1
  %Inh: 0%
DDR2
  %Inh: 20%
DLK
  %Inh: 50%
DMPK2
  %Inh: 0%

## CN(C(=O)c1ccc(-c2cc(-c3c[nH]nc3-c3ccccn3)ccn2)cc1)C1CCOCC1 [GW810083]
CSNK1A1L
  %Inh: 8%
CSNK1A1
  %Inh: 37%
CSNK1D
  %Inh: 29%
CSNK1E
  %Inh: 42%
CSNK1G1
  %Inh: 5%
CSNK1G2
  %Inh: 0%
CSNK1G3
  %Inh: 0%
CSNK2A1; [1]
  %Inh: 0%
CSNK2A2; [1]
  %Inh: 0%
CTK
  %Inh: 5%
DAPK1
  %Inh: 11%
DAPK2
  %Inh: 2%
DAPK3
  %Inh: 0%
DCAMKL1
  %Inh: 0%
DCAMKL2
  %Inh: 0%
DCAMKL3
  %Inh: 19%
DDR1
  %Inh: 0%
DDR2
  %Inh: 36%
DLK
  %Inh: 14%
DMPK2
  %Inh: 0%
